D1 PAM: enhances dopamine response at the human D1 receptor; HEK293 TREx D1 cells, calcium flux, dopamine EC20 potentiation; potentiation, % at 10 µM; 360,000 tested, 0.036% active; AID 504651; in the data active = potentiation above about 30%
Target sequence (P21728 whole entry, looked up): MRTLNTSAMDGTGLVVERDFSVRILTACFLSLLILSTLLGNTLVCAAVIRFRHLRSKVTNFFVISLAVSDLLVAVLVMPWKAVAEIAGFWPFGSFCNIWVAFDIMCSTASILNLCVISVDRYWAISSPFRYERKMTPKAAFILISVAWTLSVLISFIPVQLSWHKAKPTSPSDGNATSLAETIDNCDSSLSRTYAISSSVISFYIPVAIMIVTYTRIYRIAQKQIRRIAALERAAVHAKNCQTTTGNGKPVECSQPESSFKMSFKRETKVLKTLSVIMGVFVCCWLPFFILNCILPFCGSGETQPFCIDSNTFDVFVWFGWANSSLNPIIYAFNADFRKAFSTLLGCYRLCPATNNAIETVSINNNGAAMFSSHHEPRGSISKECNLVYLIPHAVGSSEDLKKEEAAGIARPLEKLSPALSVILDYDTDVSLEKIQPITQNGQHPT
D1 ag: human D1 receptor agonism; HEK293 T-REx D1 cells, calcium flux, agonist mode; P21728; activation, % at 2 µM; 360,000 tested, 1% active
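Tetracycline-induced HEK293 TREx D1 cells, force-coupled to calcium signalling, were dye-loaded with a no-wash calcium kit. Compound was pin-added after a 10 s baseline. Fluorescence was read kinetically at 1 cycle/s for 180 s, with calcium rises flagged as agonism.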
D1 antag: blocks dopamine activation of the human D1 receptor | 360,000 tested, 3.2% active | activity change, negative = inhibition, % at 10 µM | P21728 | HEK293 TREx D1 cells, calcium flux, dopamine EC80; active compounds read low; in the data active = activity change below about -30%
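After overnight tetracycline induction at 30 C, force-coupled D1 HEK293 cells took up a no-wash calcium dye at room temperature. Compounds were added and monitored 180 s, and the response to EC80 dopamine was then recorded.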
TRHR agonist: agonists of human TRH receptor | P34981 | TRHR cells, calcium flux fluo-8, FDSS agonist mode | activation, % at 2 µM | 360,000 tested, 0.18% active
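TRHR-expressing cells loaded with fluo-8 calcium dye; 23 nL library compound pin-transferred, kinetic FDSS fluorescence (Ex 480/Em 530) recorded about 180 s for agonist-induced calcium release, before a 10 nM TRH EC20 addition for potentiator mode.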
TRHR PAM: allosteric enhancers of human TRH receptor. P34981. TRHR cells, fluo-8 calcium fluorescence, EC20 TRH enhancement. enhancement, % at 2 µM. 360,000 tested, 0.66% active. AID 493056; in the data active = enhancement above about 30%
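Enhancer read-out: after compound pinning and an initial kinetic agonist-mode read, an EC20 of TRH (10 nM final) was injected and fluo-8 calcium signal (Ex 480/Em 530) followed at 1 s/cycle for 100 cycles in TRHR-expressing cells.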
Hits are given with their value; - = inactive; ! = not active in a repeat. Hits are enriched below; roughly 4.6% of the tested compounds scored in any of these assays. Cut-off read from the data, not from the text of the source, unless noted: active = activation above about 30%; inactive = the rest.

SMILES	D1 PAM	D1 ag	D1 antag	TRHR agonist	TRHR PAM
CC(C)CC(=O)Nc1nnc(SCC(=O)Nc2nccs2)s1	-	-	-35	-	-
COc1ccc(NC(=O)CSc2cn(CCNC(=O)c3c(F)cccc3F)c3ccccc23)cc1	-	-	-	-	-
COc1ccc(C(=O)Nc2ccc(C(=O)Nc3cccc(C)c3)cc2)cc1	-	-	-31	-	-
Cc1[nH]c(=S)c(C#N)c(C)c1Cc1ccc(Cl)cc1Cl	-	-	-51	-	-
Cc1cc(C)cc(NC(=O)Cn2c3ncccc3c(=O)n2-c2ccc(C)c(C)c2)c1	-	-	-	-	-
COC(=O)c1ccccc1NC(=O)C1CCN(C(=O)c2ccc(OC)cc2)CC1	-	-	-33	-	-
S=c1[nH]nc(-c2ccncc2)n1/N=C/C=C/c1ccco1	-	-	-	-	-
Cc1cc(C)n(-c2nc(SCCN(C)C)c3c4c(sc3n2)CCCC4)n1	-	-	-	-	38
CSc1nn(Cc2ccccc2C)c(NC(C)=O)c1S(=O)(=O)c1ccc(C)cc1	-	-	-33	-	-
COc1ccc(CCNCc2ccc(OCc3ccccc3)cc2)cc1	-	61.4	-	-	-
O=C1c2[nH]nc(-c3ccccc3O)c2C(c2cccc(Br)c2)N1Cc1ccncc1 (stereo unspecified)	-	-	-	-	-
COc1cc(O)c(C(CCN2CCN(c3ccccc3)CC2)c2ccc(N(C)C)cc2)c(OC)c1 (stereo unspecified)	-	-	-80.1	-	-
CC(=O)N1c2ccc(S(=O)(=O)NCC3CCC(C(=O)Nc4cccc(C)c4C)CC3)cc2CC1C (stereo unspecified)	-	-	-	-	-
CCOc1ccc(-c2nc3c(C#N)c[nH]n3c2NC2CCCC2)cc1	-	-	-	-	-
COc1cc2ncnc(NCc3ccccc3)c2cc1OC	-	-	-	-	-
O=C(Nc1nnc(-c2ccccc2)o1)c1nc2ccccc2s1	-	164.3	-	31.2	-
Cc1ccc(-c2noc(-c3nnn(CC(=O)Nc4cc(C)cc(C)c4)c3N)n2)cc1	-	-	-	-	-
COc1cc(C)c(CN2CCN(CC(=O)Nc3ccccc3C(=O)NC3CC3)CC2)cc1OC	-	-	-30	-	-
Cc1ccccc1C(=O)NNC(=S)NC(=O)c1ccc(Cl)cc1Cl	-	158	-52	45	-
Cc1ccc(CNc2c(C)c(C)nc3nncn23)cc1	-	-	-45	-	-
CC(Oc1cccc(Cl)c1)C(=O)Nc1nc(-c2ccccn2)cs1 (stereo unspecified)	-	-	-35	-	-
CN(C)S(=O)(=O)n1cc(/C=C(\NC(=O)c2ccccc2F)C(=O)NCCCn2ccnc2)c2ccccc21	-	-	-38.4!	-	-
CN(C)c1ccc(/C=C/C(O)=C2/C(=O)N(C)C3(C)CC2c2ccccc2O3)cc1 (stereo unspecified)	-	69	-	32	-
O=C(CN1C(=O)CC(c2ccc(F)cc2)=Nc2ccccc21)NCc1ccccc1Cl	-	-	-46.2	-	-
Cc1ccc(CSCC(=O)N(C)CC(=O)Nc2ccccc2Cl)cc1	-	-	-33	-	-
SMILES	D1 PAM	D1 ag	D1 antag	TRHR agonist	TRHR PAM
CC(=O)c1ccc(N2CCN(C(=O)NCc3noc4ccc(C)cc34)CC2)cc1	-	-	-	-	-
Cc1cc2c(s1)c1cnn(Cc3ccc(C(=O)O)cc3)c(=O)c1n2C	-	-	-	-	-
COc1ccc(NC(=O)/C(C#N)=C/c2ccc(C)o2)cc1	-	-	-	-	-
Cc1ccc(S(=O)(=O)NCc2nc(-c3cccc(C)c3)no2)cc1	-	-	-	-	-
CC(=O)Nc1nonc1-c1nnc(SCC(=O)N(C)c2ccccc2)n1C	-	-	-	-	-
COc1ccccc1CNC(=O)C(=O)NCC(c1cccnc1)N1CCN(c2ccc(F)cc2)CC1 (stereo unspecified)	-	-	-	-	-
O=C(O)/C=C/c1ccc2noc(-c3ccccc3)c2c1	-	-	-	-	32

Compound activity as filed in PubChem BioAssay.
